We go through 40 compounds from PubChem BioAssay (Tox21).

Results filed as inconclusive are left out. Entries that show only a call come without a potency. Active and inactive are the calls of the source. The call rests on the fitted dose curve.
Potency means the concentration at half of the fitted maximal effect.

This assay in a line: qHTS assay to identify small molecule agonists of the endoplasmic reticulum stress response signaling pathway - cell viability counter screen (AID 1159517). Further: nearly all actives have a fitted effect of over 50% in size. Conditions: ESRE-bla HeLa viability, CellTiter-Glo luminescence, 5 h; series mostly up to 61 µM. An excerpt:
U.S. Tox21 Program National Center for Advancing Translational Sciences [NCATS] NIH Chemical Genomics Center [NCGC] U.S. Environmental Protection Agency [EPA] National Institutes of Environmental Health Sciences [NIEHS] National Toxicology Program [NTP] U.S. Food and Drug Administration [FDA] Tox21 Assay Overview: Endoplasmic Reticulum (ER) plays an important role in cellular signaling, protein folding/maturation, stress response, lipid biosynthesis, calcium storage and release etc. Under stress conditions, proteins in ER misfold or unfold, and leading to the expression of ER stress responsive genes. ER stress has been associated with a variety of pathophysiological conditions such as cancer, inflammation, neurodegenerative diseases, diabetes, ischemic heart disease etc. To identify the compounds that induce ER stress response, an ER stress reporter cell line, CellSensor ESRE-bla HeLa (Life Technologies, Carlsbad, CA) containing a beta-lactamase reporter gene under control of the Endoplasmic reticulum Stress Response Element (ESRE) was used to screen Tox21 10K compound library. The cytotoxicity of the Tox21 compound library against the ESRE-bla HeLa cell line was tested in parallel by measuring cell viability using the CellTiter-Glo assay in the same wells.
Tox21 Assay Protocol Summary: ESRE-bla HeLa cells were dispensed at 1,500 cells/6 uL of assay medium per well into black wall/clear-bottom 1536-well plates using a Multidrop Combi (ThermoFisher Scientific, Waltham, MA) dispenser. After the assay plates were incubated at 37 C and 5% CO2 for an overnight, 23 nL of compounds dissolved in DMSO, positive controls or DMSO only was transferred to the assay plate by a Pintool station (Kalypsys, San Diego, CA). The assay plates were incubated at 37 C and 5% CO2 for 5 hr. One uL of LiveBLAzer B/G FRET substrate (Life Technologies) was added using a FRD (Flying Reagent Dispenser, Aurora Discovery, San Diego, CA) and the plates were incubated at room temperature for 2 hr. Fluorescence intensity (405 nm excitation, 460 nm and 530 nm emissions) was measured using an Envision plate reader (PerkinElmer, Shelton, CT). For cytotoxicity, 4 ul/well of CellTiter-Glo reagent was added into the assay plates using an FRD. After 30 min incubation at room temperature, the luminescence intensity was measured using a ViewLux plate reader (PerkinElmer).
Take `CC(C)=CCOc1ccc(/C=C/C(=O)c2ccc(OCC=C(C)C)cc2OCC(=O)O)cc1`: the Potency entry is “inactive”. With `O=C(c1ccc(F)cc1)C1CCN(CCn2c(=O)[nH]c3ccccc3c2=O)CC1` the entry was “inactive”; with `C/C=C(\C)C(=O)OCc1ccccc1`, “inactive”; with `Clc1ccc2n[nH]nc2c1`, “inactive”. With `CC(C)(C)CC(C)(C)c1ccc(O)c(Cc2ccc(Cl)cc2Cl)c1` the figure was 21.3 µM (active). Then `Cc1onc(-c2c(Cl)cccc2Cl)c1C(=O)N[C@@H]1C(=O)N2[C@@H]1SC(C)(C)[C@@H]2C(=O)O`, with “inactive”.

For the compound `CCC1=C[C@@H]2CN(C1)Cc1c([nH]c3ccccc13)[C@@](C(=O)OC)(c1cc3c(cc1OC)N(C)[C@H]1[C@@](O)(C(=O)OC)[C@H](OC(C)=O)[C@]4(CC)C=CCN5CC[C@]31[C@@H]54)C2`, the Potency result is “inactive”. As for `CCCCCCOC(=O)c1ccc(O)cc1`, the Potency is 49 µM (active). As to `CCN(C(=O)N(CC)c1ccccc1)c1ccccc1`, the Potency result is “inactive”. Then `O=C(OCC1CO1)C1CCCCC1C(=O)OCC1CO1` (stereo not given), with “inactive”; and `CCCCC(CC)CN=C(N)NC(N)=NCCCCCCN=C(N)NC(N)=NCC(CC)CCCC` (stereo not given), with 16.9 µM (active). Then `Cc1cc(=O)oc2cc(N(C)C)ccc12`, with “inactive”; and `CC(C)(C)c1ccc(C(=O)CCCN2CCC(OC(c3ccccc3)c3ccccc3)CC2)cc1`, with 23.9 µM (active). Then `CCCCCCCCCCCCCCCC[N+](C)(C)CCN(Cc1ccc(OC)cc1)c1ncccn1`, with 21.3 µM (active). `Nc1c2ccccc2nc2ccccc12`: the Potency entry is “inactive”. With `O=[N+]([O-])c1ccccc1Nc1ccccc1` the entry was “inactive”; with `Clc1ccc(C(Cn2ccnc2)OCc2ccc(Sc3ccccc3)cc2)c(Cl)c1` (stereo not given), “inactive”; with `Cc1cccc2c1cc1ccc3cccc4ccc2c1c34`, “inactive”. Regarding `O=C1C=CC(=O)N1c1ccc(Cc2ccc(N3C(=O)C=CC3=O)cc2)cc1`, the Potency was 34.7 µM (active).

Consider `c1ccc(CSCc2ccccc2)cc1`, for which the Potency entry was “inactive”. With `CC(C)OC(=O)c1cc2c(OCC(O)CNC(C)(C)C)cccc2[nH]1` (stereo not given) the entry was “inactive”; with `Cc1cc(N)c(S(=O)(=O)O)cc1Cl`, “inactive”; with `CCCN(CCC)C(=O)C(CCC(=O)OCCCN1CCN(CCOC(=O)Cc2c(C)n(C(=O)c3ccc(Cl)cc3)c3ccc(OC)cc23)CC1)NC(=O)c1ccccc1` (stereo not given), “inactive”. Then `CCCCN(CCCC)c1ccc(C(=O)c2ccccc2C(=O)O)c(O)c1`, with 35 µM (active); and `CCCC(C)c1ccccc1O` (stereo not given), with “inactive”. Take `Oc1ccc2c(c1)-c1ccccc1C2`: the Potency entry was “inactive”. Then `Cc1[nH]cnc1C[C@H]1CCc2c(C)c3ccccc3n2C1=O`, with “inactive”; and `O=C1c2c(O)ccc(Nc3ccc(CCO)cc3)c2C(=O)c2c([N+](=O)[O-])ccc(O)c21`, with “inactive”.

Take `CCCCCCC[N+](CC)(CC)CCCCc1ccc(Cl)cc1`: the Potency entry is “inactive”.

Regarding `N=C1C=CC(=C(c2ccc(N)cc2)c2ccc(N)cc2)C=C1`, the Potency result is “inactive”. Then `O=C1CCCCCN1SSN1CCCCCC1=O`, with “inactive”; and `COc1ccc(-c2ccc3cc(C(=O)O)ccc3c2)cc1C12CC3CC(CC(C3)C1)C2`, with 10.7 µM (active).

With `CC(C)(C)C(=O)OCOC(=O)[C@@H]1N2C(=O)[C@@H](NC(=O)[C@H](N)c3ccccc3)[C@H]2SC1(C)C`, the Potency entry was “inactive”. With `CCOC(=O)O[C@H](C)OC(=O)c1ccc2c(c1)cc(C(=O)NC1CCN(C(C)C)CC1)n2Cc1cc(-c2ccc(Cl)s2)on1` the figure was 45.8 µM (active); with `CC[C@H]1O[C@]2(CC[C@@H]1C)C[C@@H]1C[C@@H](C/C=C(\C)C[C@@H](C)/C=C/C=C3\CO[C@@H]4[C@H](O)C(C)=C[C@@H](C(=O)O1)[C@]34O)O2`, 24.3 µM (active); with `CCc1cc(Cc2cc(CC)cc(C(C)(C)C)c2O)c(O)c(C(C)(C)C)c1`, 21.9 µM (active). Then `CCCCCCCCCCC=O`, with “inactive”; and `C=CC(=O)OCC(CO)(COC(=O)C=C)COC(=O)C=C`, with 21.9 µM (active); and `CN(C)CCCOC1(Cc2ccccc2)CCCCCC1`, with “inactive”.

For `CCN(C(=O)c1cc(C)cc(OC[C@H](C)Nc2ccncc2)c1)C(C)C`, the Potency entry is “inactive”.
